Test results as given in PubChem BioAssay (NCATS).
Records with an inconclusive call do not appear. Where a call stands in place of a potency, no number is given. Activity calls are given as the source filed them. The call rests on the fitted dose curve; in most records, active means well fitted activation curve with a large enough effect; inconclusive means small, poorly fitted or top-dose-only effect; inactive means flat fitted curve, though single readings scatter.

Test: qHTS for Activators of Parkin Expression: LOPAC Validation Assay (NLuc Reporter) (AID 720572)
Settings: Parkin promoter NanoLuc reporter cells, luminescence; series mostly up to 46.1 µM
Outline: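 Neuronal cells with a Parkin promoter-driven FLuc/NLuc coincidence reporter were treated 24 h at 37 C in 7-point dose response (LOPAC). NLuc luminescence read after FLuc; signals normalized to DMSO and positive control (100%).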
For `O=C(OCCN1CCOCC1)C1(c2ccccc2)CCCCC1`, the Potency was “inactive”.
For `CC1CCN(CC[C@H]2CCCN2S(=O)(=O)c2cccc(O)c2)CC1`, the Potency was “inactive”.
With `CCCCCCCCCCCCCCCCCCOC[C@H](COP(=O)([O-])OCC[N+](C)(C)C)OC` the Potency was “inactive”.
In the case of `O=c1onc2cnc3ccccc3n12`, the Potency is reported as “inactive”.
With `COc1cc(C(O)C(=O)O)ccc1O` (stereo not drawn) the Potency was “inactive”.
For `O=C(O)C1=CCCNC1`, the Potency was “inactive”.
For `CNCCNS(=O)(=O)c1cccc2cnccc12`, the Potency was “inactive”.
With `NCCCCN` the Potency was “inactive”.
For `CNc1cc(NS(=O)(=O)c2ccc(N)cc2)nc(NC)n1`, the Potency was “inactive”.
With `CC(C)(C)c1cc(/C=C(\C#N)C(N)=S)cc(C(C)(C)C)c1O` the Potency was “inactive”.
With `CC#CCOC(=O)c1c(C)nc2sc3c(c2c1N)CCC(O)C3` (stereo not drawn) the Potency was “inactive”.
With `CC(=O)O[C@H]1CC2(C)[C@@H](C[C@@H](O)[C@H]3[C@@]4(C)CC[C@@H](O)[C@@H](C)[C@@H]4CC[C@@]32C)C1=C(CCC=C(C)C)C(=O)O` (stereo partly drawn) the Potency was “inactive”.
For `O=c1ccc2c(OCCCCc3ccccc3)c3ccoc3cc2o1`, the Potency was “inactive”.
In the case of `C[C@@H](NCCc1ccc(O)cc1)[C@@H](O)c1ccc(O)cc1`, the Potency is reported as “inactive”.
In the case of `Cc1cc(Cn2cnc3c2C[C@@H](C(=O)O)N(C(=O)C(c2ccccc2)c2ccccc2)C3)ccc1N`, the Potency is reported as “inactive”.
With `N=C(N)SCCc1cnc[nH]1` the Potency was “inactive”.
With `C=CC[C@H](N)C(=O)O` the Potency was “inactive”.
For `N[C@H](C(=O)O)[C@H](Cc1ccccc1)C(=O)O`, the Potency was “inactive”.
For `NC(N)=N[C@@H](CCC(=O)O)C(=O)O`, the Potency was “inactive”.
With `CC(=O)O[C@H]1Cc2ccccc2N(C(N)=O)c2ccccc21` the Potency was “inactive”.
In the case of `CC(N)=O`, the Potency is reported as “inactive”.
With `Nc1ccc(N2C(=O)c3ccccc3C2=O)c(Cl)c1` the Potency was “inactive”.
For `N[C@H](C(=O)O)[C@H]1C[C@@H]1C(=O)O`, the Potency was “inactive”.
In the case of `CN1C2CCC1CC(OC(c1ccccc1)c1ccccc1)C2` (stereo not drawn), the Potency is reported as “inactive”.
With `N[C@H](C(=O)O)[C@H](O)C(=O)O` the Potency was “inactive”.
In the case of `CCCCCC(O)CCCC(=O)O` (stereo not drawn), the Potency is reported as “inactive”.
In the case of `CCCCCCCCCCCCCCC[C@H](O)[C@H](N)CO`, the Potency is reported as “inactive”.
With `OC[C@H]1O[C@@H](n2cnc3cncnc32)[C@H](O)[C@@H]1O` the Potency was “inactive”.
With `c1ccc2nc(C3=NCCN3)ccc2c1` the Potency was “inactive”.
For `CCCCCCCCCC(=O)NC(CN1CCOCC1)[C@H](O)c1ccccc1` (stereo partly drawn), the Potency was “inactive”.
For `COc1ccccc1N1CCN(CCCNc2c(C)c(=O)n(C)c(=O)n2C)CC1`, the Potency was “inactive”.
With `Nc1ccc(CCNc2ncnc3c2ncn3C2OC(CO)C(O)C2O)cc1` (stereo not drawn) the Potency was “inactive”.
For `CN(C)C(=O)/N=N/C(=O)N(C)C`, the Potency was “inactive”.
For `CCC(=O)N1CCN(C(=O)c2ccccc2)CC1`, the Potency was “inactive”.
For `CCCn1c(=O)c2[nH]c(C3CCCC3)nc2n(CCC)c1=O`, the Potency was “inactive”.
With `O=C(O)/C(=C/c1c(C(=O)O)[nH]c2cc(Cl)cc(Cl)c12)c1ccccc1` the Potency was “inactive”.
In the case of `CC1=C(C(=O)O)N2C(=O)[C@@H](NC(=O)C(N)C3=CCC=CC3)[C@H]2SC1` (stereo partly drawn), the Potency is reported as “inactive”.
In the case of `CCC1(O)CC2CN(CCc3c([nH]c4ccccc34)[C@@](C(=O)OC)(c3cc4c(cc3OC)N(C)C3[C@]45CCN4CC=C[C@@](CC)([C@@H](OC(C)=O)[C@]3(O)C(=O)OC)[C@H]45)C2)C1` (stereo partly drawn), the Potency is reported as “inactive”.
